Reference: PubChem BioAssay AID430 (Sanford-Burnham Center for Chemical Genomics, 2006)
About 1,100 (1.7%) of roughly 63,000 compounds were called active. Cut-off read from the data, not from the text of the source: active = cytotoxicity above about 50%; inactive = the rest. Shown is part of a subset that was picked to be rich in actives. Measured potencies and affinities stand elsewhere.

Assay: cytotoxicity in HPDE-C7 cells, cell-based, fluorescence, HTS (AID 430);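 note: cells exposed to compound for 48 hours before viability readout; 0% = vehicle and 100% = reference cytotoxic drug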
Details: HPDE-C7 pancreatic duct cells viability, at 10 µM, active compounds read high

Structure (SMILES)	cytotoxicity
COc1ccccc1C(=O)Nc1nnc(-c2ccc(F)cc2)o1	4.1% (inactive)
COc1cc(CC(=O)NCc2ccc3c(c2)OCO3)cc(OC)c1OC	-7.2% (inactive)
COc1cccc(OCCn2c(C)c(/C=N/n3cnnc3)c3ccccc32)c1	75.8% (active)
COc1cc(OC)cc(C(=O)Nc2ccccc2N2CCOCC2)c1	-3.9% (inactive)
O=C(NC1CCCCC1)c1ccc(CS(=O)(=O)Cc2ccccc2F)o1	-6.3% (inactive)
N#Cc1c(/N=C/c2ccco2)oc(-c2ccccc2)c1-c1ccccc1	70% (active)
CC(=O)C1=C(C)OC(N)=C(C#N)C1c1ccco1 (stereo not given)	-2.2% (inactive)
CC(NC(=O)c1noc2c1CCCC2)c1ccccc1 (stereo not given)	4.7% (inactive)
CC(C)(C)n1nc2c(c1NC(=O)c1ccc(Br)cc1)CS(=O)C2 (stereo not given)	0.9% (inactive)
CCOc1ccc(-c2cc(C(=O)N3CCN(C)CC3)c3ccccc3n2)cc1	-8.5% (inactive)
CSc1ccc(NC(=O)CC(C)=O)cc1	-11.5% (inactive)
Cc1ccc(N=c2oc3cc(O)ccc3cc2C(N)=O)cc1	3.9% (inactive)
COc1ccc(-c2nnnn2CCc2ccccc2)cc1	-7.2% (inactive)
CCOC(=O)c1[nH]c(C)c(C(=O)OCC)c1C	-6% (inactive)
CCOC(=O)CNC(=O)CSc1nc2cccnc2n1C	-7.9% (inactive)
Cc1[nH]c2ccc(-c3nnc(SCC(=O)c4ccccc4F)o3)cc2c1C	66.4% (active)
COc1ccc(NC(=O)CS(=O)CC(=O)Nc2cc(Cl)ccc2OC)cc1 (stereo not given)	-12.2% (inactive)
CCCCNS(=O)(=O)c1ccc2nc(SCC(=O)c3ccc(C#N)cc3)[nH]c2c1	5.7% (inactive)
CCCOc1ccc2ccccc2c1/C=N/n1c(C)nnc1-n1nc(C)cc1C	41.9% (inactive)
Cc1cccn2c(=O)c3cc(C(=O)NCCN4CCOCC4)c(=N)n(CCc4ccccc4)c3nc12	4.4% (inactive)

Structure (SMILES)	cytotoxicity
Cc1ccc2c(c1)c1c3n2CCN(C(=O)C2CC2)C3CCC1 (stereo not given)	-6.9% (inactive)
COc1ccc(C2=Nn3c(nnc3-c3ccccn3)SC2)cc1OC	-0.7% (inactive)
COc1ccccc1NC(=O)c1ccc(Cl)c(S(=O)(=O)N2CCOCC2)c1	-10.1% (inactive)
O=C(Nc1cccc(Cl)c1)N1CCN(Cc2ccccc2)CC1	17.3% (inactive)
COc1ccc(N2CCN(C(=O)CCNS(=O)(=O)c3ccc(Br)s3)CC2)cc1	-17.4% (inactive)
O=C1CC(c2ccccc2)Sc2ccccc2N1 (stereo not given)	-15% (inactive)
Cc1cc(C)c2c(=O)n(CC(=O)NCCCN3CCN(c4ccccc4F)CC3)sc2n1	88.5% (active)
CC(=O)N1CCc2cc(S(=O)(=O)CCC(=O)N3CCN(C(=O)c4ccco4)CC3)ccc21	1.6% (inactive)
Cc1nc(NC2=NCN(Cc3ccc4c(c3)OCO4)CN2)nc2ccccc12	2.1% (inactive)
N#CC1=C(N)C(C#N)(C#N)[C@H](c2ccncc2)[C@H]2CC3(CC=C12)OCCO3	-12.1% (inactive)
O=c1c2ccccc2nc(SCc2cc(F)cc3c2OCOC3)n1Cc1ccco1	-2.2% (inactive)
CCOc1ccc(-c2cc(C(=O)N3CCN(c4ccccn4)CC3)c3ccccc3n2)cc1	56.9% (active)
CC(C)(C)c1ccccc1OCCCCCNCCO	9.8% (inactive)
O=C(CSc1ncnc2c1oc1ccccc12)Nc1cccc(C(F)(F)F)c1	2.9% (inactive)
CCOc1ccc(NC(=O)CN2C(=O)COc3ccc(Cl)cc32)cc1	-2% (inactive)
COc1ccc(-n2c(Cc3cccn3C)nnc2SCC(=O)Nc2ccccc2F)cc1	-11.2% (inactive)
CCN(CC)c1ccc(C2Nc3cccc4cccc(c34)N2)c(O)c1	30.4% (inactive)
Cc1ccc(O)c(-c2cc(C(=O)Nc3ccc(S(=O)(=O)N4CC(C)OC(C)C4)cc3)[nH]n2)c1 (stereo not given)	-29.9% (inactive)
Cc1cc(NC(=O)COC(=O)c2cccc(S(=O)(=O)N3CCOCC3)c2)no1	-14.7% (inactive)
CCOP(=O)(c1ccc(N(C)C)cc1)C(O)c1cc(OC)c(OC)c(OC)c1 (stereo not given)	5.9% (inactive)

Structure (SMILES)	cytotoxicity
O=c1[nH]c(NCCCO)nc2c1C1(CCCC1)Cc1ccccc1-2	23.9% (inactive)
CCn1c(=O)cc(SCC(=O)Nc2ccc3c(c2)OCO3)c2ccccc21	0.7% (inactive)
O=C(NCc1ccccn1)c1cc2cc(Br)ccc2oc1=O	4.9% (inactive)
N#Cc1c2c(c(=S)n(-c3ccccc3)c1N)CCCC2	1.6% (inactive)
CCCOCCOC(=O)c1[nH]c2c(c1C)C(=O)CC(c1cc(OC)ccc1OC)C2 (stereo not given)	60.7% (active)
Cc1ccc(C(=O)CSC2=C(C#N)C(c3ccco3)C3=C(CCCC3=O)N2)cc1 (stereo not given)	76.5% (active)
CCOC(=O)c1ccc2nc(NC(=O)C(C)C)sc2c1	-3.3% (inactive)
CCCn1c(NC(=O)C2CCN(S(=O)(=O)c3cccs3)CC2)nc2ccccc21	8% (inactive)
COc1ccc(C2=CC(c3c(C)nn(-c4ccccc4)c3Cl)n3nnnc3N2)cc1OC (stereo not given)	72.4% (active)
COc1ccc(N2C(=O)CC(N3CCN(C4CCc5ccccc5C4)CC3)C2=O)cc1 (stereo not given)	-10.3% (inactive)
CCCCN(Cc1ccccc1)c1ncnc2nc[nH]c12	-1% (inactive)
COc1cc(Cn2c(-c3nonc3N)nc3ccccc32)ccc1C	30.4% (inactive)
CO[C@H]1C[C@@H]2CC[C@@H](C)[C@@](O)(O2)C(=O)C(=O)N2CCCC[C@H]2C(=O)O[C@H]([C@H](C)C[C@@H]2CC[C@@H](O)[C@H](OC)C2)CC(=O)[C@H](C)C=C(C)[C@@H](O)[C@@H](OC)C(=O)[C@H](C)C[C@H](C)C=CC=CC=C1C	81.1% (active)
CCCCN(Cc1ccccc1)C(=O)C1CCCN(S(=O)(=O)c2cnc[nH]2)C1 (stereo not given)	6% (inactive)
O=C(OCc1ccc(F)cc1Cl)c1ccccn1	4.8% (inactive)
CCOC(=O)c1c(CN2CCN(CCO)CC2)n(C)c2cc(Br)c(OC)cc12	77% (active)
CS(=O)(=O)N1CCC(C(=O)NCc2ccc(F)cc2Cl)CC1	-2.6% (inactive)
Cc1cc(NC(=O)c2ccc(S(=O)(=O)N(C)C)cc2)no1	-5.2% (inactive)
COc1ccc(/C=N/n2cc(-c3ccc(OC)cc3)nc2N)cc1	-8.1% (inactive)
Cc1c(C(=O)OCC(C)C)[nH]c2c1C(=O)CC(c1ccco1)C2 (stereo not given)	63.7% (active)
